# Screening results: PubChem, National Center for Advancing Translational Sciences (NCATS)
# Compounds with a hit are over-represented: about 12% of the library has one in this group of screens.
# JMJD2A Tudor: qHTS Assay for Inhibitors of JMJD2A-Tudor Domain. AlphaScreen JMJD2A-Tudor / H3K4me3 peptide binding. 390,000 compounds, 4.4% hits. Lysine-specific demethylase 4A (Homo sapiens), O75164. Potency, µM (series often up to 114 µM), for inactives: at the highest dose activity change, negative = inhibition, hits mostly inhibitors; note: % is set by controls: 0 for no effect and ±100 for the full control effect; nearly all actives have a fitted effect of over 50% in size
# L3MBTL1 inh: qHTS Assay for the Inhibitors of L3MBTL1; Lethal(3)malignant brain tumor-like protein 1 (Homo sapiens), Q9Y468; AlphaScreen L3MBTL1–H3K9me1 peptide binding; Potency, µM (doses to about 57.1 µM), without a hit: at the top dose activity, negative = inhibition, actives largely listed as inhibitors; 230,000 compounds, 0.66% hits; note: % is set by controls: 0 for no effect and ±100 for the full control effect; nearly all actives have a fitted effect of over 60% in size
#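 Displacement of a biotinylated histone H3(1-15) peptide monomethylated at Lys9 (75 nM) from L3MBTL1 (50 nM) was measured by AlphaScreen after a 30 min room-temperature compound incubation; cefsulodin titration served as intraplate control.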
# HP1b chromo inh: HTS for Inhibitors of HP1-beta Chromodomain Interactions with Methylated Histone Tails; Chromobox protein homolog 1 (Homo sapiens), P83916; 390,000 compounds, 0.56% hits; AlphaScreen HP1-beta / biotin-H3K9me3 peptide binding; Potency, µM (series often up to 114 µM), without a hit: at the top dose activity change, negative = inhibition, usual class: inhibitors; note: nearly all actives have a fitted effect of over 70% in size
# Target sequence (P83916 whole entry, looked up): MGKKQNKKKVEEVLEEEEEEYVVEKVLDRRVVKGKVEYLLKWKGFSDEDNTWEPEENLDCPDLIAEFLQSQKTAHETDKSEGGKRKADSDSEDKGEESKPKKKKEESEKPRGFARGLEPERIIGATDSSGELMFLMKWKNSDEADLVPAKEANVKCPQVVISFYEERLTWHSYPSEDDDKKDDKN
#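 Compound inhibition of the preformed complex between 50 nM HP1-beta and 50 nM biotinylated H3K9me3 peptide was read by AlphaScreen. Buffer was PBS pH 7.4 with 0.01% Tween-20. Incubations ran 30 min at room temperature, with 10 ug/mL donor/acceptor beads.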
# BAZ2B inh: qHTS Assay for Inhibitors of BAZ2B. 360,000 compounds, 4.4% hits. Potency, µM (highest dose often 114 µM), without a hit: at the highest dose activity change, negative = inhibition, actives largely listed as inhibitors. AlphaScreen BAZ2B-H3K14Ac peptide displacement. AID 504333, 2011; note: % is set by controls: 0 for no effect and ±100 for the full control effect; nearly all actives have a fitted effect of over 60% in size
#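 BAZ2B (50 nM) with biotin-H3(5-23)K14Ac peptide (50 nM) in PBS pH 7.4, 0.01% Tween-20, preformed 30 min, then compound 30 min at room temperature; top concentration 110uM. AlphaScreen streptavidin donor/nickel chelate acceptor beads (10 ug/mL final), 20 min dark, signal read.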
# G9a inh: qHTS Assay for Inhibitors of Histone Lysine Methyltransferase G9a. Histone-lysine N-methyltransferase EHMT2 (Homo sapiens), Q96KQ7. G9a H3K9 monomethylation, AlphaScreen, 2 h. Potency, µM (titrated, usually from 102 µM), for inactives: at the highest dose activity, negative = inhibition, hits mostly inhibitors. 350,000 compounds, 8.8% hits. AID 504332, 2011; note: % is set by controls: 0 for no effect and ±100 for the full control effect; nearly all actives have a fitted effect of over 75% in size
# Target sequence (Q96KQ7 913-1193 limits assumed): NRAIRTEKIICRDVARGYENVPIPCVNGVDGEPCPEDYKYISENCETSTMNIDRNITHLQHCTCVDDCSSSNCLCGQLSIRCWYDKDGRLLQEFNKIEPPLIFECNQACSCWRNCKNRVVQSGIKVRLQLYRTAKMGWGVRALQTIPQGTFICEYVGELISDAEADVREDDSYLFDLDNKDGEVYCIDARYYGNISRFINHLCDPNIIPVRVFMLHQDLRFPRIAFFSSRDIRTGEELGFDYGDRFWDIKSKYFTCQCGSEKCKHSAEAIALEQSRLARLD
#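 Chemiluminescent proximity detection of H3K9 monomethylation, read after 10 min bead incubation in the dark. Reaction: 20 nM G9a, 500 nM biotin-H3K9 peptide, 20 uM SAM cofactor, 2 h, room temperature, following 15 min enzyme-compound preincubation.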
# Sfp inh: qHTS Assay for Inhibitors of Bacillus subtilis Sfp phosphopantetheinyl transferase (PPTase); AID 1490, 2009; Biochemical Sfp PPTase activity, qHTS; 310,000 compounds, 3.5% hits; Potency, µM, for inactives: largest response in the series, negative = inhibition, most hits filed as inhibitors; 4'-phosphopantetheinyl transferase ffp (Bacillus subtilis), Q9F4F7;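 note: the enzyme is Sfp with the accession as filed and its product quenches rhodamine fluorescence; 0% = enzyme reaction without inhibitor and -100% = no enzyme wells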
#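 Buffer: 50 mM Hepes-Na pH 7.6, 10 mM MgCl2, 0.01% Nonidet P-40, 0.01% BSA. Enzyme 15 nM, pre-exposed to compound 15 min; substrates then added and fluorescence change tracked over 30 min.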
# * = called active by the depositor; ? = inconclusive; / = not tested or not shown; ! = not active in a repeat; [ ] = another dose, or the depositor's remark. Calls come from the whole dose curve; as a rule, active = well fitted curve in the direction sought with a large enough effect; inconclusive = small, poorly fitted or top-dose-only effect, or another doubt; inactive = no such curve, though single readings can be large; an effect the other way counts as inactive or inconclusive. Potency is the fitted concentration of half-maximal effect.
SMILES,JMJD2A Tudor,L3MBTL1 inh,HP1b chromo inh,BAZ2B inh,G9a inh,Sfp inh
COC(=O)C1CSc2[nH]c(=O)sc2C1c1ccccc1 (stereo not given),-30%,3%,?,-17%,56µM*,45µM*
CCc1ccc(CN2CCN(c3ncccn3)CC2)cc1,20µM*,5%[2.29 µM],-21%,50µM*,6%[0.501 µM],?
COc1cc2[nH]c(=S)nc(NCCc3ccc(S(N)(=O)=O)cc3)c2cc1OC,-15%,-6%,116%,-24%,13µM*,-7%
Cc1ccc(OCC(=O)N2CCCC(CO)(CCOc3ccccc3)C2)cc1 (stereo not given),-13%,/,8%,-5%,3%[0.501 µM],9%
O=C(NCc1ccccc1Cl)c1ccc(NC(=O)N2CCCCc3ccccc32)cc1,-16%,/,19%,0%,12%[59 µM],/
CN(C)CCCN(C(=O)CCc1ccccc1)c1nc2c(F)cccc2s1,-23%,-15%,22%,-28%,?,-6%
C/C(=N\NC(=O)c1ccc(F)cc1)c1ccc(NC(=O)Cc2ccccc2)cc1,-8%,/,15%,-18%,-22%,19%
O=C(O)c1[nH]c2ccccc2c1C(c1c(F)cccc1Cl)c1c(C(=O)O)[nH]c2ccccc12,-15%,5%,20%,5%,?,12%
O=C(N/N=C/c1cccc([N+](=O)[O-])c1)c1cc[n+](CCO)cc1,-23%,-5%,21%,50µM*,-37%,8%
NCCNc1ccc(C(=O)N2c3ccccc3Sc3ccccc32)cc1[N+](=O)[O-],?,-6%,-29%,40µM*,?,-33%
CCCC(=O)Nc1nnc(-c2ccco2)s1,-12%,/,33%,-14%,-6%[12.7 µM],32µM*
O=[N+]([O-])c1ccc(-c2nnc3n2CCCCC3)cc1,-13%,/,-2%,-2%,60%,4%
CCC(c1nnc(SCc2nc3ccccc3s2)n1Cc1ccccc1)N(C)C (stereo not given),-28%,-11%,17%,-26%,50µM*,-15%
CCN1CCN(c2ccc(S(=O)(=O)N3CCCCC3)cc2NC(=O)c2ccc(C)c(C)c2)CC1,?,/,2%,/,/,/
COc1ccc2[nH]c(S(=O)Cc3ncc(C)c(OC)c3C)nc2c1 (stereo not given),50µM*,/,/,-29%,16µM*,-24%
O=C(Nc1cccc(-c2cn3c(n2)SCC3)c1)c1ccc(Br)o1,-12%,-25%,25%,56µM*,7.9µM*,14%
Cc1ccc([N+](=O)[O-])cc1S(=O)(=O)Nc1ccc(O)c(Sc2ncn[nH]2)c1,-19%,/,25%,-3%,/,45µM*
CCOC(=O)c1c(C)[nH]c(C)c1S(=O)(=O)N1CCC(C(=O)N2CCN(c3cc(C)ccc3C)CC2)CC1,?,/,-7%,-36%,-32%[59 µM],/
Oc1c(Cl)cc(Cl)c2c1NCCC2,56µM*,-6%,50µM*,?,?,16µM*
COc1ccc(NCc2nn(CC(=O)c3ccc(Br)cc3)c3[n+]2CCCCC3)cc1,45µM*,-19%,-17%,35µM*,35µM*,-23%
CC1CCN(c2ccc(NC(=O)Cc3ccccc3)cc2)CC1,-18%,1%,35%,-4%,/,6%
CC1=NN(C(=O)c2ccncc2)C(=O)C1N=Nc1ccc2ccccc2c1 (stereo not given),?,/,25µM*,/,/,/
C/C(CCC1CC(C)(C)OC1=O)=N\NC(N)=S (stereo not given),79µM*,10%,-8%,?,8.9µM*,45µM*
O=C(/C=C/c1ccccc1Cl)c1ccc(O)cc1,-18%,-8%,-38%,-23%,-12%,-8%
CC(C)=CCc1cc([C@@H]2COc3c(ccc4c3C=CC(C)(C)O4)C2)c(O)cc1O,?,/,-9%,/,/,/
SMILES,JMJD2A Tudor,L3MBTL1 inh,HP1b chromo inh,BAZ2B inh,G9a inh,Sfp inh
CCC(=O)Nc1cccc2cccnc12,6%,9%,67%,-5%,-12%[59 µM],6%
CCC(C)CCCCC(=O)NC(CCN)C(=O)NC(C(=O)NC(CCN)C(=O)NC1CCNC(=O)C(C(C)O)NC(=O)C(CCN)NC(=O)C(CCN)NC(=O)C(CC(C)C)NC(=O)C(Cc2ccccc2)NC(=O)C(CCN)NC1=O)C(C)O (stereo not given),/,/,/,/,-43%[2.33 µM],28µM*
Cc1cccc(NC(=O)CS(=O)(=O)c2nc(-c3ccccc3)cn2-c2cccc(Cl)c2)c1C,-25%,/,24%,-21%,-28%[59 µM],/
COC1CCC(C(=O)c2ccc3nc4c(cc3c2)CCCO4)CC1 (stereo not given),/,/,/,/,/,7%
Cc1ccc(-c2ccc(/C=N/NC(=O)CN3CCCC3)o2)cc1Cl,?,-6%,0%,?,-40%[59 µM],-6%
CC(C)(C)c1cc(-c2n[nH]c(=S)n2-c2ccccc2F)n[nH]1,10µM*,-5%,14%,-30%,?,13%
CCOc1ccc(CNC(=O)CN2N=C(c3ccccc3)CCC2=O)cc1OC,?,/,19%,-2%,0%[59 µM],/
Cc1ccc(C(=O)OC(C)C(=O)c2cc(C)c(C)cc2C)o1 (stereo not given),8%,/,43%,1%,2%,-2%
CN(C(=O)CSc1nc(-c2ccc(C(C)(C)C)cc2)c(C#N)c(=O)[nH]1)C1CCCCC1,-16%,/,25%,-27%[57.1 µM],45µM*,-7%
CCC1CCC(N2CCN(c3ccc(F)cc3)CC2)CC1 (stereo not given),-13%,-6%,16%,-38%,45µM*,-6%
Cc1cc2oc(C(=O)Nc3c(C)n(C)n(-c4ccccc4)c3=O)cc(=O)c2cc1C,-11%,/,12%,-14%,-8%[59 µM],/
Nc1cccnc1Sc1ccc(Cl)cc1,-28%,0%,30%,-4%,49%[12.7 µM],5%
CCOc1ccc(Sc2cc(C(=O)NCc3ccc(F)cc3)c3ccccc3n2)cc1,-24%,/,56%,42%,?,/
COc1cc(N/N=C(\C)c2ccc(N)cc2)nc(-c2ccccc2)n1,-34%,?,3%,32µM*,45µM*,15%
CN(C)c1ccc(/C=C(/C(=O)c2ccc(Cl)cc2Cl)n2cncn2)cc1,?,-12%,-11%,50µM*,-8%[59 µM],-21%
Cc1cc(Br)ccc1NCc1ccccn1,3.2µM*,5%,16µM*,16µM*,?,?
CC(C)(C)OC(=O)N/N=C/c1ccc(N2CCOCC2)s1,-16%,-1%,12%,-4%,16µM*,-8%
O=C1NCCCc2c1oc1ccc(O)cc21,-9%,44%,5%,13%,25%[2.33 µM],-10%
CCc1ccccc1N1CSC2=C(C#N)C(c3ccccc3F)CC(=O)N2C1 (stereo not given),22µM*,-4%,?,56µM*,0.79µM*,1.1µM*
CC1CCc2nc3ccc(S(=O)(=O)N4CCC(C(=O)N5CCCCCC5)CC4)cc3c(C(=O)O)c2C1 (stereo not given),-16%,/,-8%,-21%,45µM*,13%
CCN(CC)C(=O)CN(C)S(=O)(=O)c1cccc2nsnc12,-10%,5%,30%,2%,-2%[59 µM],0%
CCOc1cc(/C=C2\C(=N)N3N=C(S(=O)(=O)CC)SC3=NC2=O)ccc1OC(=O)c1ccco1,-5%,/,28%,?,45µM*,?
CC1=CN2C(=N)/C(=C/c3ccc(C)o3)C(=O)N=C2S1,-6%,-9%,14%,?,-4%[59 µM],-2%
O=C(Nn1c(Cc2cccs2)nc2ccccc2c1=O)c1cccs1,-16%,7%,22%,-6%,50µM*,12%
